Assay results from PubChem BioAssay (Tox21).
“And” between values parts separate entries of the source, which are not always exact repeats. Identical values can stand only once. Some structures have more than one record in an assay (separate samples or runs), and their calls can disagree. The source made the active and inactive calls. Entries that show only a call come without a potency. Unless noted, calls follow the shape of the dose curve; as a rule, active = well fitted curve in the direction sought with a large enough effect in the repeat runs; inconclusive = weak or mixed curves; inactive = no such curve, though single readings can be large; an effect the other way counts as inactive or inconclusive.

Legend:
[1] = qHTS assay to test for compound auto fluorescence at 535 nm (green) in HEK293 cells (AID 720680); also: potency is read from the fitted curve at half-maximal effect
[2] = qHTS assay to test for compound auto fluorescence at 460 nm (blue) in HEK293 cell free culture (AID 720681)
Procedure, shortened: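 Compounds were added to cell-free DMEM with 10% FBS and fluorescence read directly. The blue channel used 405 nm excitation and 460 nm emission, with triamterene as the reference fluorophore.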

[3] = qHTS assay to test for compound auto fluorescence at 535 nm (green) in HEK293 cell free culture (AID 720682); also: potency is read from the fitted curve at half-maximal effect
Procedure, shortened: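 Green-channel intensity (Ex/Em 485/535 nm) was recorded from compound-treated wells containing only DMEM with 10% FBS. Fluorescein provided the equivalency standard.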

[4] = qHTS assay to test for compound auto fluorescence at 590 nm (red) in HEK293 cell free culture (AID 720683); also: potency is read from the fitted curve at half-maximal effect
Procedure, shortened: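 Cell-free wells of DMEM with 10% FBS received compound, and intrinsic fluorescence was read at excitation/emission 540/590 nm. Values expressed as equivalence to Rose Bengal sodium.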

[5] = qHTS assay to test for compound auto fluorescence at 590 nm (red) in HepG2 cell free culture (AID 720684)
Procedure, shortened: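 Compounds are added to culture medium (MEM, 10% FBS) lacking cells, then fluorescence is read at excitation 540 nm, emission 590 nm, with Rose Bengal sodium as the equivalency standard.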

[6] = qHTS assay to test for compound auto fluorescence at 460 nm (blue) in HepG2 cell free culture (AID 720685)
Procedure, shortened: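 Compound (23 nL) or DMSO pinned into cell-free MEM with 10% FBS; blue fluorescence read at 405/460 nm excitation/emission, expressed as auto-fluorescence equivalency to triamterene.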

[7] = qHTS assay to test for compound auto fluorescence at 535 nm (green) in HepG2 cell free culture (AID 720686); also: potency is read from the fitted curve at half-maximal effect
[8] = target: Glucocorticoid receptor (Homo sapiens) (UniProt P04150); test: qHTS assay to identify small molecule agonists of the glucocorticoid receptor (GR) signaling pathway (AID 720691; active = well fitted activation curve with a large enough effect in the signal ratio in the repeat runs, not every such curve was filed as active; inconclusive = weak or mixed curves, or effect the other way; inactive = no such curve, though single readings can be large or run the other way; the % refers to the signal ratio; also: potency is read from the fitted curve at half-maximal effect)
Procedure, shortened: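 Fluorescence intensity from LiveBLAzer B/G FRET substrate (2 h, room temperature) reports beta-lactamase expression driven by the glucocorticoid response element in GR-bla HeLa cells after 18 h compound exposure at 37 C.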

[9] = qHTS assay to identify small molecule antagonists of the glucocorticoid receptor (GR) signaling pathway - cell viability counter screen (AID 720693); also: nearly all actives have a fitted effect of over 55% in size; also: potency is read from the fitted curve at half-maximal effect
[10] = qHTS assay for identifying genotoxic compounds that show differential cytotoxicity against isogenic chicken DT40 cell lines with known DNA damage response pathways - wild type cell line (AID 743012); also: nearly all actives have a fitted effect of over 60% in size; also: potency is read from the fitted curve at half-maximal effect
Procedure, shortened: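 Wild type DT40, 300 cells/well, ~0.5 h settle at 37 C/5% CO2; compounds in DMSO added by pintool; 40 h at 37 C/5% CO2; CellTiter-Glo, 30 min RT; luminescence.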

[11] = qHTS assay to identify small molecule antagonists of the androgen receptor (AR) signaling pathway - cell viability counter screen (AID 743033; also: nearly all actives have a fitted effect of over 45% in size; also: potency is read from the fitted curve at half-maximal effect)
[12] = qHTS assay to identify small molecule antagonists of the androgen receptor (AR) signaling pathway using the MDA cell line - cell viability counter screen (AID 743041; also: nearly all actives have a fitted effect of over 45% in size; also: potency is read from the fitted curve at half-maximal effect)
Procedure, shortened: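 Same-well cytotoxicity was assessed by CellTiter-Fluor in MDA-kb2 AR-luc cells after 16 h of compound treatment under R1881 agonism.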

[13] = qHTS assay to test for compound auto fluorescence at 460 nm (blue) in HepG2 cells (AID 720687)
Procedure, shortened: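 HepG2 cells in MEM with 10% FBS, attached overnight at 37 C, were exposed to compound or DMSO for 1 hr at 37 C, 5% CO2. Blue fluorescence was read at 405/460 nm, with triamterene as reference fluorophore.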

[14] = target: Glucocorticoid receptor (Homo sapiens) (UniProt P04150); test: qHTS assay to identify small molecule antagonists of the glucocorticoid receptor (GR) signaling pathway (AID 720692; active = well fitted inhibition curve with a large enough effect in the signal ratio in the repeat runs, not every such curve was filed as active; inconclusive = weak or mixed curves, or effect the other way; inactive = no such curve, though single readings can be large or run the other way; the % refers to the signal ratio)
Procedure, shortened: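 HeLa GR-bla cells; cmpd + dex 5 nM final, 18 h 37 C; LiveBLAzer B/G FRET substrate 2 h RT; fluorescence intensity read. Antagonist mode, qHTS.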

[15] = target: Androgen receptor (Homo sapiens) (UniProt P10275); test: qHTS assay to identify small molecule antagonists of the androgen receptor (AR) signaling pathway (AID 743035; active = well fitted inhibition curve with a large enough effect in the signal ratio in the repeat runs, not every such curve was filed as active; inconclusive = weak or mixed curves, or effect the other way; inactive = no such curve, though single readings can be large or run the other way; the % refers to the signal ratio)
Procedure, shortened: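 Fluorescence from a beta-lactamase FRET substrate (LiveBLAzer B/G, 2 h, room temperature) measured inhibition of R1881-stimulated signaling in GeneBLAzer AR-UAS-bla HEK293 cells exposed to compound for 16 h at 37C.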

[16] = target: Androgen receptor (Homo sapiens) (UniProt P10275); test: qHTS assay to identify small molecule agonists of the androgen receptor (AR) signaling pathway (AID 743036; active = well fitted activation curve with a large enough effect in the signal ratio in the repeat runs, with a control signal flat, not every such curve was filed as active; inconclusive = weak or mixed curves, or effect the other way; inactive = no such curve, though single readings can be large or run the other way; the % refers to the signal ratio)
Procedure, shortened: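 Cell-based FRET reporter assay: HEK293 line with a UAS-beta-lactamase construct, compounds added in DMSO, 16 h exposure at 37C, then 2 h substrate step at room temperature and fluorescence intensity read.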

[17] = target: Androgen receptor (Homo sapiens) (UniProt P10275); test: qHTS assay to identify small molecule agonists of the androgen receptor (AR) signaling pathway using the MDA cell line (AID 743040; also: nearly all actives have a fitted effect of over 20% in size)
Procedure, shortened: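 Human breast carcinoma MDA-kb2 reporter cells (MMTV-luc, AR/GR elements) were treated for 16 h at 37C in 0% CO2 following a 5 h settling period. Signal was quantified by ONE-Glo luminescence.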

[18] = target: Androgen receptor (Homo sapiens) (UniProt P10275); test: qHTS assay to identify small molecule antagonists of the androgen receptor (AR) signaling pathway using the MDA cell line (AID 743042; also: nearly all actives have a fitted effect of over 55% in size)
Procedure, shortened: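 MDA-kb2 breast carcinoma cells carrying MMTV-luciferase (AR/GR responsive) were co-treated with compounds and the agonist R1881 for 16 h at 37C. Inhibition read as ONE-Glo luminescence; CellTiter-Fluor fluorescence measured in parallel for cytotoxicity.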

[19] = qHTS assay for identifying genotoxic compounds that show differential cytotoxicity against isogenic chicken DT40 cell lines with known DNA damage response pathways - Rad54/Ku70 mutant cell line (AID 743015); also: nearly all actives have a fitted effect of over 60% in size; also: potency is read from the fitted curve at half-maximal effect
[20] = qHTS assay for identifying genotoxic compounds that show differential cytotoxicity against isogenic chicken DT40 cell lines with known DNA damage response pathways - Rev3 mutant cell line (AID 743014); also: nearly all actives have a fitted effect of over 55% in size; also: potency is read from the fitted curve at half-maximal effect
Tags tell the direction and shape of the fitted curve or compound fluorescence and quenching.

Sequence of Androgen receptor (Homo sapiens) (P10275 whole entry, looked up): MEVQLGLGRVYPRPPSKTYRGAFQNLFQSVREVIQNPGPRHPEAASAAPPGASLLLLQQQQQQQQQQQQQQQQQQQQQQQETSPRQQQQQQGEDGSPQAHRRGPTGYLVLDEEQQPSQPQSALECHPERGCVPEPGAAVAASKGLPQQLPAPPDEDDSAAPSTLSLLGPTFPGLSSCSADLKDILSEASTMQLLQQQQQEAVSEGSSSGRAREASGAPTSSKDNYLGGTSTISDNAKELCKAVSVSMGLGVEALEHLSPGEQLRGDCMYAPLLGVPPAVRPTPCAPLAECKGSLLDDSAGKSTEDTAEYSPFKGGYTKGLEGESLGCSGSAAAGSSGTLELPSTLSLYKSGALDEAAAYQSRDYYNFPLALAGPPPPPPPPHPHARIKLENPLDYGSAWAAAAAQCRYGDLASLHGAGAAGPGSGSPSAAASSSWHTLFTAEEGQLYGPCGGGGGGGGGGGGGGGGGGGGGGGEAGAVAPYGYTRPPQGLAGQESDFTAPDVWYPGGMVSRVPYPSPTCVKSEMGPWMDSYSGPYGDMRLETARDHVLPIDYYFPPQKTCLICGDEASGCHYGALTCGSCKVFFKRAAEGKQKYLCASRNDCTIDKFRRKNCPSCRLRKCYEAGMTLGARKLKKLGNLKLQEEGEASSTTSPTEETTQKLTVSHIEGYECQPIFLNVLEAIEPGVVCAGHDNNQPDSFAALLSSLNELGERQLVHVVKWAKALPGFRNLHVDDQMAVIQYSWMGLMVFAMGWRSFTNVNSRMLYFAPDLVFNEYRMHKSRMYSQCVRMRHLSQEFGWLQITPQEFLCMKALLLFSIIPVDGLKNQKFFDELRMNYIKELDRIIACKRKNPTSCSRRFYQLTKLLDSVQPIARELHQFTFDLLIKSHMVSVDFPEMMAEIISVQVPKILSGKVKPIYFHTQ
Sequence of Glucocorticoid receptor (Homo sapiens) (P04150 whole entry, looked up): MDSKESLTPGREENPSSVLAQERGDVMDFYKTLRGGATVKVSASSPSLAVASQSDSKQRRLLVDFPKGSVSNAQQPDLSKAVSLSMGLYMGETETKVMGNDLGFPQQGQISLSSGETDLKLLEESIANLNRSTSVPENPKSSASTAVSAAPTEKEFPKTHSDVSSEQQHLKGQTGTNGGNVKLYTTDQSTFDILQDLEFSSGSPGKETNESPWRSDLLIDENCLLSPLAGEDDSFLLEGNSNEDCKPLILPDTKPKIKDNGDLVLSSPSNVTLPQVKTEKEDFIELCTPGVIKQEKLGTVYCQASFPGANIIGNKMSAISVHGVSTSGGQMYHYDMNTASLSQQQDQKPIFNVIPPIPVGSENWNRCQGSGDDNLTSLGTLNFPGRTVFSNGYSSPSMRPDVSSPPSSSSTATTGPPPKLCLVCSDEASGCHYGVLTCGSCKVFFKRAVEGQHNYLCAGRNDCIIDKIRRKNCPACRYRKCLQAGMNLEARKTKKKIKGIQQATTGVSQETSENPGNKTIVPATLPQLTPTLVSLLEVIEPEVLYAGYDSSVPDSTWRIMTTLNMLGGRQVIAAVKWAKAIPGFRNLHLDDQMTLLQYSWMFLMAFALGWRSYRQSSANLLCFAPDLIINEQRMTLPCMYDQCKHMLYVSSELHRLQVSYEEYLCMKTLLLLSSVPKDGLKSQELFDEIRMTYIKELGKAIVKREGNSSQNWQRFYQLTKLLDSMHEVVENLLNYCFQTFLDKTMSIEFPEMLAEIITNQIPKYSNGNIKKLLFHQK

Row | Compound | Potency [1] | Potency [2] | Potency [3] | Potency [4] | Potency [5] | Potency [6] | Potency [7] | Potency [8] | Potency [9] | Potency [10] | Potency [11] | Potency [12] | Potency [13] | Potency [14] | Potency [15] | outcome [16] | outcome [17] | Potency [18] | Potency [19] | Potency [20]
1 | C=C1CC[C@H](O)C/C1=C\C=C1/CCC[C@]2(C)[C@@H]([C@H](C)CCCC(C)C)CC[C@@H]12 | inactive | inactive | inactive | inactive | inactive | inactive | inactive | inactive | 54.4 µM (active) | 11.9 µM (active) and 54 µM (active) | inactive | inactive |  |  |  |  |  |  |  | 
2 | CN(C)C(=O)Nc1ccc(Cl)c(Cl)c1 | inactive | inactive | inactive | inactive |  | inactive | inactive | inactive | inactive | inactive | inactive | inactive | inactive | inactive | inactive | inactive | inactive | inactive |  | 
3 | CN(C)C(=S)SC(=S)N(C)C | inactive | inactive | inactive | inactive |  | inactive | inactive | 448 nM (active) | inactive | 944 nM (active) and 1.11 µM (active) and 172 nM (active) | 7.56 µM (active) and 1.42 µM (active) and 2.75 µM (active) | 6.99 µM (active) and 6.27 µM (active) and 1.22 µM (active) | inactive |  |  |  |  |  |  | 
4 | CN1CCc2cccc3c2[C@H]1Cc1ccc(O)c(O)c1-3 | inactive | inactive | inactive | inactive |  | inactive | inactive | inactive | inactive | 9.44 µM (active) and 15.5 µM (active) and 12.8 µM (active) | 55.5 µM (active) | inactive | inactive | inactive |  |  |  |  |  | 
5 | CC1(C)O[C@@H]2C[C@H]3[C@@H]4CCC5=CC(=O)C=C[C@]5(C)[C@@]4(F)[C@@H](O)C[C@]3(C)[C@]2(C(=O)CO)O1 | inactive | inactive | inactive | inactive |  | inactive | inactive | 3 nM [inconclusive] (active) and 349 nM [inconclusive] (active) and 1.4 nM (active) | inactive | inactive | inactive | inactive | inactive |  |  |  |  |  | inactive | 
6 | COc1ccc2c(c1)c(CC(=O)O)c(C)n2C(=O)c1ccc(Cl)cc1 | inactive | inactive | inactive | inactive | inactive | inactive | inactive | inactive | inactive | inactive | inactive | inactive |  |  |  |  | inactive | inactive | inactive | 
7 | CCCCNC(=O)NS(=O)(=O)c1ccc(C)cc1 | inactive | inactive | inactive | inactive | inactive | inactive | inactive | inactive | inactive | inactive | inactive | inactive |  | inactive |  |  |  |  |  | inactive
8 | CCN(CC)C(=O)c1cccc(C)c1 | inactive | inactive | inactive | inactive |  | inactive | inactive | inactive | inactive | inactive | inactive | inactive | inactive | inactive |  |  |  |  | inactive | 
9 | Cc1cn([C@H]2C=C[C@@H](CO)O2)c(=O)[nH]c1=O | inactive | inactive | inactive | inactive | inactive | inactive | inactive |  | inactive | inactive | inactive | inactive |  |  |  |  |  |  |  | 
10 | CC1(C)S[C@@H]2[C@H](NC(=O)[C@H](N)c3ccccc3)C(=O)N2[C@H]1C(=O)O | inactive | inactive | inactive | inactive |  | inactive | inactive |  | inactive | inactive | inactive | inactive | inactive |  |  |  |  |  | inactive | 
11 | O=C1OC2(c3ccccc31)c1cc(Br)c(O)c(Br)c1Oc1c2cc(Br)c(O)c1Br | 11.2 µM [fluorescent] (active) and 28.2 µM [fluorescent] (active) | inactive | 11.2 µM [fluorescent] (active) and 17.8 µM [fluorescent] (active) | 4.47 µM [fluorescent] (active) and 3.55 µM [fluorescent] (active) |  | inactive | 10 µM [fluorescent] (active) and 20 µM [fluorescent] (active) |  | inactive | inactive | inactive | 11.9 µM (active) and 7.81 µM (active) and 17.7 µM (active) | inactive |  |  |  |  |  |  | 
12 | CC/C(=C(\c1ccccc1)c1ccc(OCCN(C)C)cc1)c1ccccc1 | inactive | inactive | inactive | inactive |  | inactive | inactive |  |  |  | 13.9 µM (active) and 15.5 µM (active) and 11.1 µM (active) |  | inactive |  |  |  |  |  |  | 
13 | Nc1ccc(S(N)(=O)=O)cc1 | inactive | inactive | inactive | inactive |  | inactive | inactive | inactive | inactive | inactive | inactive | inactive |  | inactive |  |  |  |  |  | 68.9 µM (active) and inactive
14 | COc1ccc(C(Cl)=C(c2ccc(OC)cc2)c2ccc(OC)cc2)cc1 | inactive | inactive | inactive | inactive |  | inactive | inactive | inactive | inactive | 23.7 µM (active) and 24.3 µM (active) | inactive | inactive |  |  |  |  |  |  | 26.6 µM (active) and 60.8 µM (active) and 24.3 µM (active) | 
15 | CCN(Cc1c(F)cccc1Cl)c1c([N+](=O)[O-])cc(C(F)(F)F)cc1[N+](=O)[O-] | inactive | inactive | inactive | inactive |  | inactive | inactive |  |  | 30.6 µM (active) |  | inactive |  |  |  |  |  |  |  | 
16 | CN1[C@@H]2CC(OC(=O)[C@H](CO)c3ccccc3)C[C@H]1[C@@H]1O[C@@H]12 (some centres undefined) | inactive | inactive | inactive | inactive |  | inactive | inactive |  | inactive |  | inactive | inactive |  |  |  |  |  |  |  | 
17 | CC(=O)Nc1c(I)c(NC(C)=O)c(I)c(C(=O)O)c1I | inactive | inactive | inactive | inactive |  | inactive | inactive | inactive | inactive | inactive | inactive | inactive |  | inactive |  |  |  |  | inactive | inactive
18 | CCc1nc(N)nc(N)c1-c1ccc(Cl)cc1 | inactive | inactive | inactive | inactive |  | inactive | inactive | inactive | inactive | 596 nM (active) and 139 nM (active) and 273 nM (active) |  | inactive |  | inactive |  |  |  |  |  | 
